Reference: PubChem BioAssay (NCI)
This is part of a sample that, as a whole, favours compounds with a hit. Of some 79,000 tested, about 15% had one in any assay. The source made the active and inactive calls. Cut-off read from the data, not from the text of the source: active = growth inhibition above about 70%; inactive = the rest.

Columns and labels:
[1] = NCI Yeast Anticancer Drug Screen. Data for the rad52 strain (AID 147);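 note: 0% = growth of vehicle-treated control cultures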; conditions: S. cerevisiae rad52 mutant growth inhibition, hits give high values
How it was run: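 Screen used a yeast mutant impaired in DNA repair. After compound exposure, growth was measured. Values reflect inhibition compared with vehicle-treated cells.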

[2] = NCI Yeast Anticancer Drug Screen. Data for the wt1 strain (AID 149);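 note: 0% = growth of vehicle-treated wt1 cultures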; conditions: S. cerevisiae wt1 strain (SPY 50644) growth inhibition, hits give high values
How it was run: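 The wt1 strain was treated with compounds, and growth was compared with vehicle-treated cultures to give inhibition.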

[3] = NCI Yeast Anticancer Drug Screen. Data for the rad50EPP+ strain (AID 151);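 note: 0% = growth of vehicle-treated control cultures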; conditions: S. cerevisiae rad50 mutant strain, hits give high values
How it was run: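 Exposing the rad50EPP+ strain to each compound, growth was compared with vehicle-only cultures to give inhibition.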

[4] = NCI Yeast Anticancer Drug Screen. Data for the mgt1 strain (AID 153); conditions: S. cerevisiae mgt1 mutant growth inhibition, hits give high values
How it was run: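 Genetically defined yeast (mgt1) treated with compound; inhibition of growth expressed against vehicle-treated controls.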

[5] = NCI Yeast Anticancer Drug Screen. Data for the rad50 strain (AID 155);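 note: 0% = growth of vehicle-only cultures of the same strain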; conditions: S. cerevisiae rad50 strain growth inhibition, hits give high values
How it was run: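 Cells are treated with compound, grown, and their growth is then scored against vehicle-only cultures of the same repair-deficient yeast strain.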

[6] = NCI Yeast Anticancer Drug Screen. Data for the mec2-1 strain (AID 157); conditions: S. cerevisiae mec2-1 strain, hits give high values
How it was run: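 Readout is yeast growth inhibition, normalised to vehicle-treated controls, in the mec2-1 strain exposed to compound.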

[7] = NCI Yeast Anticancer Drug Screen. Data for the rad14 strain (AID 159);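 note: 0% = growth of vehicle-treated control cultures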; conditions: S. cerevisiae rad14 strain growth inhibition, hits give high values
How it was run: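 Readout: yeast growth inhibition, referenced to vehicle-only cultures. Strain bears a defined alteration in DNA damage repair.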

[8] = NCI Yeast Anticancer Drug Screen. Data for the sgs1 mgt1 strain (AID 161);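 note: 0% = growth of cultures given vehicle only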; conditions: S. cerevisiae sgs1 mgt1 strain, hits give high values
How it was run: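 Compounds are added to genetically altered yeast, and growth is compared with cultures given vehicle alone to give percent inhibition.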

[9] = NCI Yeast Anticancer Drug Screen. Data for the CLN2oe strain (AID 163);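 note: 0% = growth of vehicle-only control cultures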; conditions: S. cerevisiae CLN2oe strain, hits give high values
How it was run: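 Values reflect how much compound exposure reduced yeast growth, referenced to vehicle-exposed cells. Assay organism is a strain with a defined genetic change affecting cell-cycle control.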

[10] = NCI Yeast Anticancer Drug Screen. Data for the bub3 strain (AID 167); conditions: S. cerevisiae bub3 mutant strain, hits give high values
How it was run: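 Part of a panel of yeast mutants defective in DNA damage repair or cell cycle regulation. Each strain is grown with compound, and inhibition is calculated relative to solvent-treated cultures.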

[11] = NCI Yeast Anticancer Drug Screen. Data for the mlh1 strain (AID 171);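 note: 0% = growth of vehicle-treated control cultures of the same strain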; conditions: S. cerevisiae mlh1 strain growth inhibition, hits give high values
How it was run: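 Steps: expose the defined-mutant yeast strain to compound; expose a parallel culture to vehicle; measure growth; express compound effect as inhibition relative to the vehicle culture.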

[12] = NCI Yeast Anticancer Drug Screen. Data for the mlh1 rad18 strain (AID 175); conditions: S. cerevisiae mlh1 rad18 strain growth inhibition, hits give high values
How it was run: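 Test agents were incubated with a yeast strain of defined genotype (DNA damage repair defect). Inhibition of growth was derived by comparison with vehicle-exposed cultures.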

[13] = NCI Yeast Anticancer Drug Screen. Data for the rad18 strain (AID 177); conditions: S. cerevisiae rad18 mutant growth inhibition, hits give high values
How it was run: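 A genetically defined yeast mutant impaired in DNA damage repair was treated with test compounds, then its growth was measured against cultures receiving vehicle alone.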

[14] = NCI Yeast Anticancer Drug Screen. Data for the cln2 rad14 strain (AID 165);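 note: 0% = growth equal to vehicle treated cultures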; conditions: S. cerevisiae cln2 rad14 strain, hits give high values
How it was run: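 Relative to vehicle controls, growth inhibition of compound-treated cln2 rad14 yeast was recorded.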

[15] = NCI Yeast Anticancer Drug Screen. Data for the wt2 strain (AID 169);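 note: 0% = growth of vehicle-treated yeast cultures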; conditions: S. cerevisiae wt2 strain growth inhibition, hits give high values
How it was run: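 Values express reduction in yeast growth under compound treatment, referenced to vehicle-treated cells.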

[16] = NCI Yeast Anticancer Drug Screen. Data for the sgs1 strain (AID 173);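 note: 0% = growth of vehicle-only control cultures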; conditions: S. cerevisiae sgs1 mutant, hits give high values
How it was run: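 Treat defined-mutant yeast with compound; measure growth; calculate inhibition relative to vehicle-treated cells.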

[17] = at 5.0 µM (retest, dose inferred, filed as 0.5)
[18] = at 50.0 µM (retest, dose inferred, filed as 5.0)

Measured: growth inhibition

O=[N+]([O-])c1cn[n+]([O-])c2ccccc12
inactive: [1]; at 1.2 µM 33% | [1]; at 3.7 µM 59% | [2]; at 1.2 µM 0% | [2]; at 3.7 µM 16% | [2]; at 11.0 µM 34% | [3]; at 1.2 µM 61% | [4]; at 1.2 µM 10% | [4]; at 3.7 µM -5% | [4]; at 11.0 µM 33% | [5]; at 1.2 µM 14% | [5]; at 3.7 µM 58% | [5]; [17] 25% | [6]; at 1.2 µM 17% | [6]; at 3.7 µM 10% | [6]; [17] -31% | [6]; at 11.0 µM 52% | [7]; at 1.2 µM 21% | [7]; at 3.7 µM 43% | [8]; [17] 38% | [9]; at 1.2 µM 0% | [9]; at 3.7 µM 11% | [9]; at 11.0 µM 14% | [10]; at 1.2 µM -1% | [10]; at 3.7 µM -12% | [10]; [17] -28% | [10]; at 11.0 µM 0% | [11]; at 1.2 µM 10% | [11]; at 3.7 µM 6% | [11]; at 11.0 µM 39% | [12]; [17] 38%
active: [1]; at 11.0 µM 90% | [1]; at 33.0 µM 97% | [1]; at 100.0 µM 99% | [2]; at 33.0 µM 93% | [2]; at 100.0 µM 99% | [3]; at 3.7 µM 90% | [3]; at 11.0 µM 96% | [3]; at 33.0 µM 99% | [3]; at 100.0 µM 100% | [4]; at 33.0 µM 99% | [4]; at 100.0 µM 99% | [5]; at 11.0 µM 85% | [5]; at 33.0 µM 97% | [5]; [18] 97% | [5]; at 50.0 µM 89.3% | [5]; at 100.0 µM 99% | [6]; at 33.0 µM 97% | [6]; [18] 99% | [6]; at 50.0 µM 91.8% | [6]; at 100.0 µM 99% | [7]; at 11.0 µM 91% | [7]; at 33.0 µM 99% | [7]; at 100.0 µM 99% | [8]; [18] 99% | [8]; at 50.0 µM 90.3% | [9]; at 33.0 µM 84% | [9]; at 100.0 µM 99% | [10]; at 33.0 µM 99% | [10]; [18] 99% | [10]; at 50.0 µM 89.5% | [10]; at 100.0 µM 99% | [11]; at 33.0 µM 95% | [11]; at 100.0 µM 99% | [12]; [18] 97% | [12]; at 50.0 µM 92% | [13]; at 1.2 µM 92% | [13]; at 3.7 µM 93% | [13]; at 11.0 µM 95% | [13]; at 33.0 µM 98% | [13]; at 100.0 µM 99%

NC(CS)C(=O)NCCNc1ccc(NCCNC(=O)C(N)CS)c2c1C(=O)c1c(O)ccc(O)c1C2=O (stereo not drawn)
inactive: [1]; at 1.2 µM -10% | [1]; at 3.7 µM 58% | [1]; at 100.0 µM 48% | [2]; at 1.2 µM -42% | [2]; at 3.7 µM -25% | [2]; at 11.0 µM -67% | [2]; at 33.0 µM 45% | [2]; at 100.0 µM 68% | [3]; at 1.2 µM -4% | [3]; at 3.7 µM 46% | [3]; at 11.0 µM 67% | [3]; at 100.0 µM 54% | [4]; at 1.2 µM 7% | [4]; at 3.7 µM 18% | [4]; at 11.0 µM 23% | [4]; at 100.0 µM 62% | [5]; at 1.2 µM 33% | [5]; at 3.7 µM 67% | [5]; at 100.0 µM 62% | [6]; at 1.2 µM -42% | [6]; at 3.7 µM -26% | [6]; [17] 2% | [6]; at 11.0 µM -11% | [6]; at 100.0 µM 65% | [7]; at 1.2 µM -55% | [7]; at 3.7 µM -47% | [7]; at 11.0 µM -43% | [7]; at 100.0 µM 57% | [8]; [17] 6% | [8]; [18] -32% | [9]; at 1.2 µM -4% | [9]; at 3.7 µM 4% | [9]; at 11.0 µM -10% | [9]; at 100.0 µM 56% | [14]; [17] 20% | [14]; [18] -57% | [10]; at 1.2 µM -29% | [10]; at 3.7 µM -21% | [10]; [17] 13% | [10]; at 11.0 µM -34% | [10]; [18] -54% | [10]; at 50.0 µM 68.2% | [10]; at 100.0 µM 51% | [15]; at 1.2 µM -19% | [15]; at 3.7 µM -57% | [15]; at 11.0 µM -63% | [15]; at 100.0 µM 64% | [16]; at 1.2 µM -23% | [16]; at 3.7 µM -36% | [16]; at 11.0 µM -27% | [16]; at 100.0 µM 63% | [12]; [17] 13% | [13]; at 1.2 µM 3% | [13]; at 3.7 µM -10% | [13]; at 11.0 µM -8% | [13]; at 100.0 µM 61%
active: [1]; at 11.0 µM 73% | [1]; at 33.0 µM 80% | [3]; at 33.0 µM 80% | [4]; at 33.0 µM 86% | [5]; [17] 75% | [5]; at 11.0 µM 81% | [5]; at 33.0 µM 85% | [5]; [18] 88% | [5]; at 50.0 µM 79.2% | [6]; at 33.0 µM 86% | [6]; [18] 89% | [6]; at 50.0 µM 76% | [7]; at 33.0 µM 81% | [8]; at 50.0 µM 78.7% | [9]; at 33.0 µM 84% | [14]; at 50.0 µM 74.2% | [10]; at 33.0 µM 81% | [15]; at 33.0 µM 81% | [16]; at 33.0 µM 84% | [12]; [18] 80% | [12]; at 50.0 µM 72.5% | [13]; at 33.0 µM 84%
